# Test: LNCaP granularity increase inducers, single-point recheck – cell-based, side scatter shift, flow cytometry, confirmation (AID 1069);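 further: LNCaP human prostate cancer cells in low-serum medium with charcoal-stripped FBS; percent of cells with raised granularity gated so DMSO controls show 10%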
# Settings: LNCaP differentiation, 4 d, side scatter shift, at 10 µM, stronger effect = higher value
row,Compound,side scatter shift
1,CCN1CCN(CCNC(=O)C2CCN(Cc3nc(-c4ccc(Cl)cc4)oc3C)CC2)CC1,28.8%
2,Cn1c(C(=O)NCCCN2CCN(c3cccc(Cl)c3)CC2)cc2c(=O)n(C)c3ccccc3c21,5.45%
3,O=C(Cc1coc(-c2ccc(F)cc2)n1)N1CCOCC1,2.15%
4,CCCOc1ccc2nc(NC(=O)OC)[nH]c2c1,2.95%
5,CCN1C(=O)OC2(CCCCC2)C1(C)O (configuration not stated),12.7%
6,CCC(CC)C(=O)Nc1cccc(C(=O)NCc2ccco2)c1,6%
7,Cc1ccc(Cl)cc1N1CCN(C(=O)c2cc3c(=O)n(C)c4ccccc4c3n2C)CC1,22.5%
8,CCCc1cc(-c2n[nH]c(C)c2-c2ccc(C(=O)OCC)o2)c(O)cc1O,5.15%
9,CCCNC(=O)C1CN(S(=O)(=O)c2ccccc2)CCN1S(=O)(=O)c1ccccc1 (configuration not stated),8%
10,COc1ccc(-c2cc(C(F)(F)F)nc(N3CCN(c4ccc(F)cc4)CC3)n2)cc1OC,3.05%
11,O=S(=O)(Nc1cccc2ncccc12)c1cccs1,5.95%
12,CCn1c(=O)cc(SCC(=O)NCCCN2CCN(c3ccccc3F)CC2)c2ccccc21,33.5%
13,Cc1nc2ncnn2c(C)c1CCC(=O)NCCCN1CCN(c2cccc(Cl)c2)CC1,8.55%
14,CCn1c(=N)n(CC(O)COc2cccc(C)c2)c2ccccc21 (configuration not stated),9.75%
15,CC1CCCCN1CCNC(=O)c1cc2c(-c3ccccc3F)nn(C)c2s1 (configuration not stated),19.9%
16,Cc1oc(-c2cccc(Cl)c2)nc1CN1CCCC(C(=O)NCc2ccco2)C1 (configuration not stated),5.55%
17,COc1ccc(OC)c(CNC(=O)CCNC(=O)Cn2ccc3ccccc3c2=O)c1,7.3%
